In PubChem BioAssay (Tox21):
Where “and” joins values, the source holds several entries; their conditions need not be identical. Equal entries are not always repeated. Results filed as inconclusive are left out. Where a call stands in place of a potency, no number is given. Where a structure was tested more than once in an assay, its records may differ in their call. Calls of active or inactive are those of the source. Unless noted, calls come from the whole dose curve; as a rule, active = well fitted curve in the direction sought with a large enough effect in the repeat runs; inconclusive = weak or mixed curves; inactive = no such curve, though single readings can be large; an effect the other way counts as inactive or inconclusive.

Key:
[1] = A CellTox Green Cytotoxicity Assay to monitor cytotoxicity in HEK293 cells - 32 hour (AID 1224881); note: nearly all actives have a fitted effect of over 40% in size
In short: (§1)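 Each value comes from one timepoint of a single continuous run in which HEK293 cells with CellTox Green were exposed to compound for up to 40 h at 37 C, dye fluorescence rising with cell death.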

[2] = A CellTox Green Cytotoxicity Assay to monitor cytotoxicity in HepG2 cells - 0 hour (AID 1224882); note: nearly all actives have a fitted effect of over 35% in size
In short: (§2)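 Continuous culture of HepG2 cells with a membrane-impermeant DNA dye; rising fluorescence marks dead cells. Compound exposure lasted up to 40 h at 37 C, with reads every 8 h from 0 h.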

[3] = A CellTox Green Cytotoxicity Assay to monitor cytotoxicity in HEK293 cells - 8 hour (AID 1224884); note: nearly all actives have a fitted effect of over 35% in size
In short: as §1

[4] = qHTS RealTime-Glo MT Cell Viability Assay in HEK293 cells - 24 hour (AID 1224886); note: nearly all actives have a fitted effect of over 50% in size; note: potency is the fitted concentration of half-maximal effect
In short: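 HEK293 cells seeded with NanoLuc/prosubstrate reagent, rested 5 h at 37 C, then dosed and kept at 37 C up to 40 h. Nonlytic real-time luminescence from viable cells read at 0, 8, 16, 24, 32 and 40 h.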

[5] = qHTS RealTime-Glo MT Cell Viability Assay in HEK293 cells - 8 hour (AID 1224887); note: top concentration of the series differs between compounds; nearly all actives have a fitted effect of over 50% in size
In short: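 qHTS format; HEK293 cells with NanoLuc/prosubstrate reagent, 37 C/5% CO2 for 5 h pre-dosing; compounds 23 nL in DMSO; luminescence at each time point reflects viable cells.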

[6] = A CellTox Green Cytotoxicity Assay to monitor cytotoxicity in HEK293 cells - 16 hour (AID 1224888); note: nearly all actives have a fitted effect of over 35% in size
In short: as §1

[7] = qHTS RealTime-Glo MT Cell Viability Assay in HepG2 cells - 0 hour (AID 1224889); note: nearly all actives have a fitted effect of over 50% in size
In short: (§3)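 HepG2 cells (600/well) were dispensed with RealTime-Glo reagents, incubated 5 h at 37 °C, then treated with compounds in DMSO for up to 40 h. Nonlytic NanoLuc luminescence reflecting viable cells was read at each stated time point.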

[8] = A CellTox Green Cytotoxicity Assay to monitor cytotoxicity in HepG2 cells - 8 hour (AID 1224890); note: nearly all actives have a fitted effect of over 45% in size
In short: as §2

[9] = qHTS assay to identify small molecule antagonists of the estrogen receptor alpha (ER-alpha) signaling pathway using the BG1 cell line in the presence of 0.1 nM 17-beta-estradiol - cell viability counter screen (AID 1259241); note: nearly all actives have a fitted effect of over 40% in size
In short: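 CellTiter-Fluor read (30 min, 37C) on ER-alpha/ERE-luc VM7Luc4E2 cells; 22 hr compound treatment; agonist 0.1 nM E2 final; same-well multiplex.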

[10] = qHTS assay to identify small molecule antagonists of the androgen receptor (AR) signaling pathway using the MDA cell line in the presence of 0.5 nM R1881 - cell viability counter screen (AID 1259242); note: nearly all actives have a fitted effect of over 45% in size
In short: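 Fluorescence from CellTiter-Fluor, which reports protease activity of live cells, was read 30 min after reagent addition to MDA-kb2 cells that had been incubated 16 hr with compound and 0.5 nM R1881.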

[11] = target: Estrogen receptor (Homo sapiens) (UniProt P03372); assay: qHTS assay to identify small molecule antagonists of the estrogen receptor alpha (ER-alpha) signaling pathway using the BG1 cell line in the presence of 0.1 nM 17-beta-estradiol (AID 1259244); note: nearly all actives have a fitted effect of over 50% in size
Estrogen receptor (Homo sapiens), sequence (P03372 whole entry, looked up): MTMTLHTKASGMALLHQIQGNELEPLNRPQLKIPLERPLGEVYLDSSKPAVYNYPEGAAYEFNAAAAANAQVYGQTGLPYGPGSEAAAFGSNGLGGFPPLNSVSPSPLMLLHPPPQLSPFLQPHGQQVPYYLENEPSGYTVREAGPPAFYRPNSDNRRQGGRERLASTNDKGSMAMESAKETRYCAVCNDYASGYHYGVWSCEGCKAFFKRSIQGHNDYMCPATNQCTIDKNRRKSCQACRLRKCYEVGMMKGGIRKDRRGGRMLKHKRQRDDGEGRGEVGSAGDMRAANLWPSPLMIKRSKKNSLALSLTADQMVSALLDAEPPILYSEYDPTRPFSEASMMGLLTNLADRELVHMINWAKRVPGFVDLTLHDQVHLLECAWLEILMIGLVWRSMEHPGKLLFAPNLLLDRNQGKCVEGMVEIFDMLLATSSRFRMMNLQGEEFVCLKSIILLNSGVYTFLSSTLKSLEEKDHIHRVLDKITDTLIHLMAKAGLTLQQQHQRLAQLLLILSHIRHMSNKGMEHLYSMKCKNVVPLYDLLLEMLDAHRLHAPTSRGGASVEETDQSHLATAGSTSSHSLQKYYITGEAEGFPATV
In short: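 Quantitative high-throughput screen in VM7Luc4E2 cells: compound plus 0.1 nM E2 (final), 22 h, 37C, 5% CO2; ONE-Glo added, 30 min room temperature, luminescence measured.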

[12] = qHTS assay to identify small molecule HDAC inhibitors (AID 1259364); note: nearly all actives have a fitted effect of over 45% in size; note: potency is the fitted concentration of half-maximal effect
In short: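 Endogenous HDAC class I/II activity was measured in wild-type HCT-116 cells by HDAC-Glo luminescence after 2 h compound treatment.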

[13] = qHTS assay to identify small molecule HDAC inhibitors - cell viability counter screen (AID 1259365)
In short: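 To flag cytotoxic hits, 1,500 wild-type HCT-116 cells per well, plated the day before, receive test compounds for 2hr at 37 C before CellTiter-Glo reagent and a luminescence read.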

[14] = qHTS assay to identify small molecule agonists of the sonic hedgehog signaling (Shh) pathway - cell viability counter screen (AID 1259366); note: nearly all actives have a fitted effect of over 50% in size; note: potency is the fitted concentration of half-maximal effect
In short: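 Fluorescence from CellTiter-Fluor reports live cells in this counter screen. NIH/3T3-derived Gli1-Luc reporter cells receive test compounds for 24hr at 37C; reagent goes in at 23hr.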

[15] = qHTS assay to identify small molecule antagonists of the sonic hedgehog signaling (Shh) pathway - cell viability counter screen (AID 1259367); note: nearly all actives have a fitted effect of over 55% in size; note: potency is the fitted concentration of half-maximal effect
In short: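 NIH/3T3-derived Gli1-Luc reporter cells, 2,000/well, plated 4 hr before compound addition, then stimulated with conditioned medium for 24 hr at 37C. Viability measured in the same wells by CellTiter-Fluor fluorescence, reagent added at 23 hr for 1 hr.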

[16] = qHTS assay to identify small molecule agonists of the sonic hedgehog signaling (Shh) pathway (AID 1259368; calls by dose curve;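 note: NIH/3T3-derived 3T3Gli1-Luc cells carrying a stable Gli1-driven firefly luciferase reporter; series mostly up to about 92 µM; nearly all actives have a fitted effect of over 15% in size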)
In short: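 Luminescent signal was taken as a measure of Gli1-controlled luciferase expression in stably transfected NIH/3T3-derived cells that had been treated for 24 hr with compounds delivered in DMSO.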

[17] = qHTS RealTime-Glo MT Cell Viability Assay in HepG2 cells - 16 hour (AID 1224885); note: nearly all actives have a fitted effect of over 50% in size
In short: as §3

[18] = qHTS assay to identify small molecule phospholipidosis (PLD) inducers (AID 1259344; active = well fitted curve in the direction sought with a large enough effect; an effect the other way counts as inactive or inconclusive)
In short: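 HepG2 cells, 900/well, treated with compound plus LipidTOX Red for 24 h at 37 C; amiodarone positive and DMSO negative controls. Fixed with paraformaldehyde/Hoechst, then high-content imaging scored LipidTOX pit count and integrated intensity per well and per cell.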

[19] = target: Androgen receptor (Homo sapiens) (UniProt P10275); assay: qHTS assay to identify small molecule antagonists of the androgen receptor (AR) signaling pathway using the MDA cell line in the presence of 0.5 nM R1881 (AID 1259243); note: nearly all actives have a fitted effect of over 50% in size
Androgen receptor (Homo sapiens), sequence (P10275 whole entry, looked up): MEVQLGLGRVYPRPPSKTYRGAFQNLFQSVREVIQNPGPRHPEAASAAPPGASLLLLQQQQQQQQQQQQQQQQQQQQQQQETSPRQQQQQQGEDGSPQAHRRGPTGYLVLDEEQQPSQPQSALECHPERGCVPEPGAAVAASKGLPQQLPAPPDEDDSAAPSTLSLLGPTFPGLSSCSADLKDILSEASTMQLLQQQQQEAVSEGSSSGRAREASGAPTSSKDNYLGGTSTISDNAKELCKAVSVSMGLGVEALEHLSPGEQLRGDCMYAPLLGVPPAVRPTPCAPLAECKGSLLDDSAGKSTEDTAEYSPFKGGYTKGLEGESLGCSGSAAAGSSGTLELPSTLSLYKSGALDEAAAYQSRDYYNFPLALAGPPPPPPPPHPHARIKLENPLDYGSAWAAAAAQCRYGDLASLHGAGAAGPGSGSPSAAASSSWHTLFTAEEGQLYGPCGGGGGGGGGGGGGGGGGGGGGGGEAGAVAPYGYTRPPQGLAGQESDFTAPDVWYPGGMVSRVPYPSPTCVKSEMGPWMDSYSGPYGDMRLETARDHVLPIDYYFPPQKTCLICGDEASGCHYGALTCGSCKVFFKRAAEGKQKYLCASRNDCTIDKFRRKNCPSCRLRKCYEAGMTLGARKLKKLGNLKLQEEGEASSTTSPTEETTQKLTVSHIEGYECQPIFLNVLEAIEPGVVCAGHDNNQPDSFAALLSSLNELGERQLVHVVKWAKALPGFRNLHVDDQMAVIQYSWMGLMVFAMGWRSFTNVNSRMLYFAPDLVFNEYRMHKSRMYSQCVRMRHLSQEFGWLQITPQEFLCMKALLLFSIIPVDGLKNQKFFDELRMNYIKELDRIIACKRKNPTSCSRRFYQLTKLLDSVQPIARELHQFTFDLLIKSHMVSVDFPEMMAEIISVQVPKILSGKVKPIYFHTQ
In short: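 Inhibition of R1881 (0.5 nM final) induced reporter signal was measured in human MDA-kb2 cells; note the MMTV promoter also responds to GR. Exposure lasted 16 hr at 37C.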

Row | SMILES | Potency [1] | outcome [2] | outcome [3] | Potency [4] | Potency [5] | Potency [6] | Potency [7] | outcome [8] | Potency [9] | Potency [10] | Potency [11] | Potency [12] | outcome [13] | Potency [14] | Potency [15] | outcome [16] | Potency [17] | outcome [18] | Potency [19]
1 | CC(C)OP(=O)(CP(=O)(OC(C)C)OC(C)C)OC(C)C | inactive | inactive | inactive | inactive | inactive | inactive | inactive | inactive | inactive | inactive | inactive | inactive | inactive | inactive | inactive | inactive | – | – | –
2 | N[C@H](Cc1c[nH]c2ccccc12)C(=O)O | inactive | inactive | inactive | inactive | inactive | inactive | inactive | inactive | inactive | inactive | – | inactive | inactive | inactive | inactive | inactive | inactive | inactive | –
3 | C=C(C)C(=O)OCC(C)C | inactive | inactive | inactive | inactive | inactive | inactive | inactive | – | inactive | inactive | inactive | inactive | inactive | 27.7 µM (active) and inactive | 7.8 µM (active) and inactive | inactive | inactive | – | –
4 | CCCCCCCCCCN | inactive | inactive | inactive | inactive | inactive | inactive | inactive | inactive | inactive | inactive | – | inactive | inactive | inactive | inactive | inactive | inactive | – | –
5 | CNC(=S)N(C)C | inactive | inactive | inactive | inactive and 13 µM (active) | inactive | inactive | inactive | – | inactive | inactive | inactive | inactive | inactive | inactive | inactive | inactive | inactive | – | –
6 | CN(C)CCOC(=O)COc1ccc(Cl)cc1 | inactive | inactive | inactive | inactive | inactive | inactive | inactive | inactive | inactive | inactive | – | inactive | inactive | inactive | inactive | inactive | inactive | inactive | –
7 | OCc1ccccc1 | inactive | inactive | inactive | inactive | inactive | inactive | inactive | – | inactive | inactive | inactive | inactive | inactive | inactive | inactive | inactive | inactive | inactive | inactive
8 | CC(CCO)CC(C)(C)C (stereo not given) | inactive | inactive | inactive | inactive | inactive | inactive | inactive | – | inactive | inactive | inactive | inactive | inactive | inactive | inactive | inactive | inactive | – | inactive
9 | CCCCCC(=O)O | inactive | inactive | inactive | inactive | inactive | inactive | inactive | inactive | inactive | inactive | inactive | inactive | inactive | inactive | inactive | inactive | – | – | inactive
10 | COCCCN | inactive | inactive | inactive | inactive | inactive | inactive | inactive | inactive | inactive | inactive | inactive | inactive | inactive | inactive | inactive | inactive | inactive | – | –
11 | COc1cc(OC)c(C(=O)CCCN2CCCC2)c(OC)c1 | inactive | inactive | inactive | inactive | inactive | inactive | inactive | – | inactive | inactive | – | inactive | inactive | inactive | inactive | inactive | inactive | inactive | inactive
12 | CC(C)CC(C)O (stereo not given) | inactive | inactive | inactive | inactive | inactive | inactive | inactive | – | inactive | inactive | inactive | inactive | inactive | inactive | inactive | inactive | – | – | –
13 | CCCCCCC=O | inactive | inactive | inactive | inactive | inactive | inactive | inactive | inactive | inactive | inactive | inactive | inactive | inactive | inactive | inactive | inactive | inactive | – | –
14 | O=C(O)c1cc2ccccc2cc1O | inactive | inactive | inactive | inactive | inactive | inactive | inactive | – | inactive | inactive | inactive | 27.1 µM (active) and 24.3 µM (active) | inactive | inactive | inactive | inactive | inactive | – | inactive
15 | CC(=O)OC1CC(C)OC(C)O1 (stereo not given) | inactive | inactive | inactive | inactive | inactive | inactive | inactive | – | inactive | inactive | – | inactive | inactive | inactive | inactive | inactive | inactive | – | –
16 | CC(=O)CCC=C(C)C | inactive | inactive | inactive | inactive | inactive | inactive | inactive | – | inactive | inactive | inactive | inactive | inactive | inactive | inactive | inactive | – | – | –
17 | CN/C(=C\[N+](=O)[O-])NCCSCc1csc(CN(C)C)n1 | inactive | inactive | inactive | inactive | inactive | inactive | inactive | inactive | inactive | inactive | – | inactive | inactive | inactive | inactive | inactive | – | inactive | inactive
